As usually defined, the viability is a read-out of living cells in per cent, often relative to untreated cells. The AC50 is the concentration at which the activity in the assay is half-maximal.

Five compounds from PubChem BioAssay can be followed below.

Inconclusive results are not listed. Active and inactive are the calls of the source.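 How the source made its calls, unless noted: active means normalized viability below 100% at a tested concentration; inactive means the rest.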

A short description of assay [1]: growth inhibition of DIPG glioma cells, dose response, cell-based, SU-DIPG-XVII, MIPE5.0, CellTiter-Glo, qHTS (AID 1347060; cut-off not given, nearly all actives have AC50 up to about 26 µM). Particulars: SU-DIPG-XVII viability, CellTiter-Glo ATP luminescence.
A short description of assay [2]: growth inhibition of DIPG glioma cells, dose response, cell-based, SU-DIPG-XIII, MIPE4.0, CellTiter-Glo, qHTS (AID 1347061; cut-off not given, nearly all actives have AC50 up to about 37 µM;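 further: cells exposed to compound for 48 hours before readout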). Particulars: SU-DIPG-XIII viability, CellTiter-Glo ATP luminescence. For orientation: In ATP-based viability assays light output follows the ATP content of the culture.
Assay [3] in a line: growth inhibition of DIPG glioma cells, dose response, cell-based, JHH-DIPG-1, MIPE4.0, CellTiter-Glo, qHTS (AID 1347062; cut-off not given, nearly all actives have AC50 up to about 27 µM). Particulars: JHH-DIPG-1 viability, CellTiter-Glo ATP luminescence.
Assay [4] is described as follows: growth inhibition of DIPG glioma cells, dose response, cell-based, SU-DIPG-XIII, MIPE5.0, CellTiter-Glo, qHTS (AID 1347064; cut-off not given, nearly all actives have AC50 up to about 23 µM). To be noted: SU-DIPG-XIII viability, CellTiter-Glo ATP luminescence.
The nature of assay [5]: SU-DIPG-VI glioma cell viability, MIPE4.0 library, CellTiter-Glo luminescence, qHTS (AID 1347066; cut-off not given, nearly all actives have AC50 up to about 30 µM;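 further: cells exposed to compound for 48 hours before readout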). To be noted: CellTiter-Glo ATP luminescence.
A short description of assay [6]: modifiers of HSF1 nuclear foci, imaging, Selleck Cancer Library (AID 1347162; in the data active means plate-normalised HSF1 focus index below about 0.46). To be noted: human cells, at 10 µM; SSMD: measured here: HSF1 foci SSMD mean; cell count: measured here: cell number; plate-normalised HSF1 focus index: stronger effect = lower value.
Assay [7] can be described thus: ovarian cancer cell viability with rucaparib, profiling panel, oncology-focused library, rucaparib conditional (AID 1508598). To be noted: patient-derived ovarian cancer cells, CellTiter-Glo viability, 144 h, stronger effect = lower value.
Assay [8] is described as follows: viability loss in pontine glioma line – cell-based, SU-DIPG-XXV, MIPE5.0, CellTiter-Glo, qHTS, dose response (AID 1347065; cut-off not given, nearly all actives have AC50 up to about 26 µM;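 further: cells exposed to compound for 48 hours before ATP readout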). Particulars: CellTiter-Glo ATP luminescence.
A short description of assay [9]: JHH-DIPG-1 glioma cell viability, MIPE5.0 library, CellTiter-Glo luminescence, qHTS (AID 1347067; cut-off not given, nearly all actives have AC50 up to about 26 µM;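 further: cells exposed to compound for 48 hours before readout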). To be noted: JHH-DIPG-1 glioma viability, CellTiter-Glo ATP luminescence.
Assay [10] is described as follows: SU-DIPG-XXV glioma cell viability, MIPE5.0 library, qHTS (AID 1347068; cut-off not given, nearly all actives have IC50 up to about 30 µM).
Assay [11] in a line: sensitizers of A549 cells to miR-34 induction, primary screen, imaging, A549 dox-inducible miR-34, nuclei and caspase counts (AID 1347080;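 active means compounds whose cell count with miR-34 switched on is under 0.7 times the count with it off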). To be noted: A549 miR-34 inducible, Hoechst nuclei count, 48 h.
The nature of assay [12]: survival rescue of mitochondrial mutant cells in low glucose, primary screen, MELAS cybrids, Rieske KO mouse fibroblasts, CellTiter-Glo (AID 1508586;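 active means mean z-score across replicates of 1.96 or higher in either the MELAS or the Rieske mutant cell line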;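 further: z relative to plate mean and SD of compound and empty wells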).
The nature of assay [13]: growth inhibition of DIPG glioma cells, dose response, cell-based, SU-DIPG-IV, MIPE4.0, CellTiter-Glo, qHTS (AID 1347063; cut-off not given, nearly all actives have AC50 up to about 30 µM;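 further: compound exposure lasted 48 hours before the viability readout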). Particulars: SU-DIPG-IV viability, CellTiter-Glo ATP luminescence.
Where [14] appears, read: stronger effect = lower value, cell number ratio, induced over uninduced.
Setting [15] is: measured here: relative caspase fold change +Dox/-Dox.
The mark [16] stands for this setting: measured here: total cells with miR-34 induction, stronger effect = lower value.
Setting [17] is: measured here: total cells without miR-34 induction.
Setting [18] is: MELAS cybrid survival, CellTiter-Glo 48 h, stronger effect = higher value.
Setting [19] is: Rieske KO mouse fibroblast survival, CellTiter-Glo 72 h.

As to `Cc1ccc([C@@H]2O[C@H](CO)[C@@H](O)[C@H](O)[C@H]2O)cc1Cc1ccc(-c2ccc(F)cc2)s1`, the result in assay [1], in assay [2], in assay [3], in assay [4] and in assay [5] was inactive. This compound returned an SSMD in [6] of 0.238. The compound further displayed a cell count in assay [6] of 7420. The plate-normalised HSF1 focus index in assay [6] was 1.01 (inactive). Moreover, the viability in [7] (at 0.000305 µM, OCI-C5x cells, with rucaparib 10 µM, 100% = cells with rucaparib alone) was 120% (inactive); in assay [7] (at 0.000305 µM, OCI-C5x cells, without rucaparib), 109% (inactive); in [7] (at 0.000305 µM, OCI-P5x cells, with rucaparib 20 µM, 100% = cells with rucaparib alone), 98.8% (active); in assay [7] (at 0.000305 µM, OCI-P5x cells, without rucaparib), 97.6% (active); in assay [7] (at 0.00122 µM, OCI-C5x cells, with rucaparib 10 µM, 100% = cells with rucaparib alone) it was 120% (inactive); in assay [7] (at 0.00122 µM, OCI-C5x cells, without rucaparib), 120% (inactive). Besides, the viability in [7] (at 0.00122 µM, OCI-P5x cells, with rucaparib 20 µM, 100% = cells with rucaparib alone) was 109% (inactive); in assay [7] (at 0.00122 µM, OCI-P5x cells, without rucaparib) it was 93.8% (active); in [7] (at 0.00488 µM, OCI-C5x cells, with rucaparib 10 µM, 100% = cells with rucaparib alone), 115% (inactive); in assay [7] (at 0.00488 µM, OCI-C5x cells, without rucaparib), 118% (inactive); in assay [7] (at 0.00488 µM, OCI-P5x cells, with rucaparib 20 µM, 100% = cells with rucaparib alone), 108% (inactive); in assay [7] (at 0.00488 µM, OCI-P5x cells, without rucaparib) it was 99.4% (active). In addition, the viability is 105% (inactive) in assay [7] (at 0.0195 µM, OCI-C5x cells, with rucaparib 10 µM, 100% = cells with rucaparib alone); 108% (inactive) in assay [7] (at 0.0195 µM, OCI-C5x cells, without rucaparib); 108% (inactive) in assay [7] (at 0.0195 µM, OCI-P5x cells, with rucaparib 20 µM, 100% = cells with rucaparib alone); 103% (inactive) in [7] (at 0.0195 µM, OCI-P5x cells, without rucaparib); 114% (inactive) in assay [7] (at 0.0781 µM, OCI-C5x cells, with rucaparib 10 µM, 100% = cells with rucaparib alone); 128% (inactive) in assay [7] (at 0.0781 µM, OCI-C5x cells, without rucaparib). For the same compound, the viability in [7] (at 0.0781 µM, OCI-P5x cells, with rucaparib 20 µM, 100% = cells with rucaparib alone) is 109% (inactive); in [7] (at 0.0781 µM, OCI-P5x cells, without rucaparib), 102% (inactive); in assay [7] (at 0.313 µM, OCI-C5x cells, with rucaparib 10 µM, 100% = cells with rucaparib alone) it was 117% (inactive); in assay [7] (at 0.313 µM, OCI-C5x cells, without rucaparib) it was 122% (inactive); in [7] (at 0.313 µM, OCI-P5x cells, with rucaparib 20 µM, 100% = cells with rucaparib alone), 114% (inactive); in [7] (at 0.313 µM, OCI-P5x cells, without rucaparib), 110% (inactive). Besides, the viability in assay [7] (at 1.25 µM, OCI-C5x cells, with rucaparib 10 µM, 100% = cells with rucaparib alone) is 119% (inactive); in assay [7] (at 1.25 µM, OCI-C5x cells, without rucaparib) it was 122% (inactive); in [7] (at 1.25 µM, OCI-P5x cells, with rucaparib 20 µM, 100% = cells with rucaparib alone), 109% (inactive); in assay [7] (at 1.25 µM, OCI-P5x cells, without rucaparib) it was 108% (inactive); in assay [7] (at 5 µM, OCI-C5x cells, with rucaparib 10 µM, 100% = cells with rucaparib alone), 117% (inactive); in assay [7] (at 5 µM, OCI-C5x cells, without rucaparib), 129% (inactive). The viability in assay [7] (at 5 µM, OCI-P5x cells, with rucaparib 20 µM, 100% = cells with rucaparib alone) was 105% (inactive); in [7] (at 5 µM, OCI-P5x cells, without rucaparib) it was 115% (inactive).
Turning to `COc1ccc(-n2c(C)c([N+](=O)[O-])c3ccc(O)cc32)cc1`, the compound was classed as inactive in [1], in [3], in assay [8], in assay [5], in assay [9] and in assay [10]. For the same compound, the AC50 in [2] is 4.69 µM (active). The values for the fold change in assay [11] (setting [14]) and in [11] (setting [15]) were 0.881 (inactive) and 0.334, respectively. Besides, the cell count in assay [11] (setting [16]) was 6450; in assay [11] (setting [17]), 7330. The z-score is 0.252 (inactive) in assay [12] (setting [18]) and -3.43 in assay [12] (setting [19]).
In the case of `Cc1cnc(-c2cc(N3CCN(C(=O)CCS(C)(=O)=O)CC3)ncc2Cl)c(C)c1`, the call in [1], in assay [2], in assay [13], in [4], in assay [8] and in assay [5] was inactive. Besides, the outcome in assay [9] and in assay [10] was inactive. The results for the fold change in assay [11] (setting [14]) and in assay [11] (setting [15]) were 0.856 (inactive) and 0.666, respectively. Besides, the results for the cell count in assay [11] (setting [16]) and in assay [11] (setting [17]) were 8550 and 10000, respectively. Further, the z-score in [12] (setting [18]) was -0.296 (inactive); in assay [12] (setting [19]), 0.28.
`CNC(=O)c1ccc2cc(C3(O)CCn4cncc43)ccc2c1` (stereo unspecified): the call in [1], in [2], in assay [3], in assay [4], in assay [5] and in assay [9] was inactive. Further, the compound was classed as inactive in assay [10]. For the same compound, the fold change in [11] (setting [14]) is 0.927 (inactive); in assay [11] (setting [15]), 0.607. In addition, the values for the cell count in assay [11] (setting [16]) and in [11] (setting [17]) were 8020 and 8650, respectively. For the same compound, the z-score in assay [12] (setting [18]) is 0.566 (inactive); in [12] (setting [19]), -0.147.
Regarding `C[C@]12CCC3=C4CCC(=O)C=C4CC[C@H]3[C@@H]1CC[C@@]2(O)CC#N`, the call in assay [1], in [2], in assay [3], in [8], in assay [5] and in assay [9] was inactive.
